From PubChem
This is a sample that favours compounds with a hit; in the whole collection about 17% have one here.
TDP1 cell noCPT = qHTS for Inhibitors of human tyrosyl-DNA phosphodiesterase 1 (TDP1): qHTS in cells in absence of CPT; DT40 Tdp1-/- hTDP1 cells, no CPT, ATP luminescence, 48 h; Potency, µM (top dose mostly 46.2 µM), for the others: at the top dose activity change, negative = growth inhibition, most hits filed as inhibitors; actives 15% (n = 420,000); note: % is set by controls: 0 for no effect and ±100 for the full control effect; nearly all actives have a fitted effect of over 55% in size
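Luminescent ATP content (CellTiter-Glo) served as the growth readout. Knockout chicken DT40 cells expressing human TDP1 were exposed to compounds without camptothecin for a minimum 48 hr at 37 °C.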
HT1080 IDH1KD tx = qHTS for induction of synthetic lethality in tumor cells producing 2HG: qHTS for the HT-1080-IDH1KD cell line | HT-1080 IDH1 knockdown viability, ATP luminescence, 48 h | Potency, µM (top dose mostly 46.1 µM), for inactives: at the highest dose activity, negative = toxicity, hits mostly cytotoxic | actives 2% (n = 360,000);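 note: 0% = DMSO wells and -100% = cell-free medium wells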
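IDH1KD HT-1080 cells, 750/well, RPMI + 5% FBS; compound pinned after 2 h settling; 48 h, 37 °C; CellTiter-Glo luminescence; % activity normalised to DMSO and no-cell wells; curves fitted, classed by r2 and efficacy.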
TDP1 cell CPT = qHTS for Inhibitors of human tyrosyl-DNA phosphodiesterase 1 (TDP1): qHTS in cells in presence of CPT | actives 12% (n = 420,000) | AID 686979, 2013 | chicken DT40 Tdp1-/-;hTDP1 cells + 20 nM CPT, ATP luminescence, 48 h | Potency, µM (top dose mostly 46.2 µM), inactives show at the top dose activity change, negative = growth inhibition, hits mostly inhibitors; note: % is set by controls: 0 for no effect and ±100 for the full control effect; nearly all actives have a fitted effect of over 55% in size
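Chicken DT40 Tdp1-/- cells stably complemented with human TDP1 were seeded at 400 cells/well in medium containing 20 nM camptothecin, exposed to pin-transferred compounds, and grown at 37 °C for at least 48 hr. Viability was read as ATP luminescence.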
TGFb inhibitor = qHTS for Inhibitors of TGF-b. HepG2 CAGA-GFP TGF-b/SMAD3 reporter, GFP fluorescence, 18 h; TGF-beta stimulated, 500 pg/mL final. Potency, µM (series often up to 46.1 µM), for the others: top-dose activity, negative = inhibition, actives largely listed as inhibitors. actives 1.2% (n = 410,000). AID 588855, 2011; note: % is set by controls: 0 for no effect and ±100 for the full control effect; nearly all actives have a fitted effect of over 65% in size
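TGF-beta reporter screen: HEPG2 CAGA-GFP, 1% FBS, 500 pg/mL TGF-beta final, 18 h; per-cell GFP summed per well; curves fitted and categorized by class.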
HT1080-NT tox = qHTS for induction of synthetic lethality in tumor cells producing 2HG: qHTS for the HT-1080-NT fibrosarcoma cell line | HT-1080-NT fibrosarcoma viability, CellTiter-Glo ATP luminescence, 48 h | Potency, µM (titrated, usually from 46.1 µM), inactives show top-dose activity, negative = less viability, actives largely listed as cytotoxic | actives 1.6% (n = 360,000);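 note: NT is the 2HG producing partner of a matched IDH1 knockdown line; 0% = DMSO-treated cells and -100% = media-only wells without cells; nearly all actives have a fitted effect of over 55% in size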
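750 cells/well, RPMI + 5% FBS; 2 h settle, compound pin-transfer, 48 h at 37 degrees C. CellTiter-Glo 10 min RT, luminescence. Normalized to DMSO and media-only wells.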
HepG2 tox-1 = qHTS for Inhibitors of TGF-b: Cytotox Counterscreen; HepG2 CAGA-GFP viability, ATP luminescence, 18 h; Potency, µM (doses to about 46.1 µM), inactives show at the top dose activity change, negative = cytotoxicity, most hits filed as cytotoxic; actives 0.76% (n = 410,000)
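CellTiter-Glo luminescence gave cytotoxicity after 18 hours at 37 degrees C. The cells were HepG2 CAGA-GFP in 1% FBS DMEM, stimulated with 500 pg/mL TGF-beta after compound addition. %Activity was normalised to no-cell wells (complete cell-killing) and DMSO (no toxicity), and curves were fitted and classified.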
TGFb CAGA inh = qHTS for Inhibitors of TGF-b: Confirmation of Cherry Picks; shares compounds with TGFb inhibitor; AID 720534, 2013; Potency, µM (doses to about 46.1 µM), inactives show at the highest dose activity, negative = inhibition, hits mostly inhibitors; actives 63% (n = 1,600); HepG2 CAGA-GFP TGF-b reporter, GFP fluorescence, 18 h; cells stimulated with TGF-beta, 500 pg/mL; note: % is set by controls: 0 for no effect and ±100 for the full control effect; nearly all actives have a fitted effect of over 65% in size
HepG2 tox-2 = qHTS for Inhibitors of TGF-b: Cytotox Counterscreen for Cherry Picks; AID 720535, 2013; actives 27% (n = 1,600); HepG2 CAGA-GFP viability, ATP luminescence, 18 h; cells stimulated with TGF-beta, 500 pg/mL; Potency, µM (series often up to 46.1 µM), without a hit: top-dose activity, negative = cytotoxicity, hits mostly inhibitors; shares compounds with TGFb inhibitor; note: % is set by controls: 0 for no effect and ±100 for the full control effect; nearly all actives have a fitted effect of over 70% in size
TGFb CCL64 inh = qHTS for Inhibitors of TGF-b: CCL64 Cells Orthogonal Assay for Cherry Picks; shares compounds with TGFb inhibitor; CCL64 CAGA-GFP reporter, TGF-b stimulated, GFP fluorescence, 18 h; Potency, µM (doses to about 46.1 µM), without a hit: at the top dose activity, negative = inhibition, usual class: inhibitors; actives 41% (n = 1,600); note: nearly all actives have a fitted effect of over 65% in size
TGFb COP inh = qHTS for Inhibitors of TGF-b: Hit Validation in HepG2 Cells using COP promoter; shares compounds with TGFb inhibitor; HepG2 COP-GFP TGF-b reporter, GFP fluorescence, 18 h; cells stimulated by added recombinant TGF-beta; Potency, µM (highest dose often 46.1 µM), for the others: at the highest dose activity, negative = inhibition, actives largely listed as inhibitors; actives 3% (n = 1,600); AID 720537, 2013; note: nearly all actives have a fitted effect of over 70% in size
Starred values were filed as active, the others as inactive; ? = inconclusive; nt = no result shown. Calls come from the whole dose curve; as a rule, active = well fitted curve in the direction sought with a large enough effect; inconclusive = small, poorly fitted or top-dose-only effect, or another doubt; inactive = no such curve, though single readings can be large; an effect the other way counts as inactive or inconclusive. Potency is the fitted concentration of half-maximal effect.

SMILES	TDP1 cell noCPT	HT1080 IDH1KD tx	TDP1 cell CPT	TGFb inhibitor	HT1080-NT tox	HepG2 tox-1	TGFb CAGA inh	HepG2 tox-2	TGFb CCL64 inh	TGFb COP inh
OC1(c2ccc(Cl)cc2)CCN(Cc2cn[nH]c2-c2ccc(F)cc2)CC1	4.11µM*	?	13µM*	3.98µM*	20.6µM*	-31.7%	?	?	25.9µM*	70.0%
CCN(C(=O)Cn1c(=O)oc2cc(S(=O)(=O)N3CCCCC3)ccc21)c1ccccc1	-27.9%	nt	-5.6%	11.8%	nt	0.1%	nt	nt	nt	nt
Cc1ccc(Cc2c(-c3cccc(Cl)c3)nc3c4ccccc4ccn23)cc1	?	-2.1%	?	-36.8%	1.7%	-42.5%	nt	nt	nt	nt
O=[N+]([O-])c1c(NCCCO)cc(Sc2nc3ccccc3s2)c2nonc12	0.794µM*	6.31µM*	1.26µM*	17.8µM*	11.2µM*	-34.2%	?	16.4µM*	6.51µM*	16.4µM*
CCN(CC)C(=O)C1=C(C)N(Cc2ccc(C(C)(C)C)cc2)C(=O)C(CC(=O)NCCCN(C)C)C1 (stereo unspecified)	-4.5%	7.2%	-8.2%	-0.6%	-17.7%	-15.5%	nt	nt	nt	nt
CCOC(=O)[C@@H]1[C@H]2COc3ccccc3[C@@H]2N2C(=O)N(c3ccc(C)cc3)C(=O)[C@@]12C	-27.5%	2.1%	2.5%	1.4%	-8.3%	2.1%	nt	nt	nt	nt
COc1cc(CNc2ncnc3c2ncn3[C@H]2CN(Cc3ccc(C(=O)O)cc3)C[C@@H](CO)O2)cc(OC)c1OC	9.6%	?	0.8%	1.7%	22.5%	8.3%	nt	nt	nt	nt
CCOc1ccc(C(=O)c2cc([N+](=O)[O-])ccc2N2CCOCC2)cc1	0.164µM*	0.0259µM*	0.13µM*	1.12µM*	0.0366µM*	-32.0%	?	-3.2%	0.731µM*	0.9%
CN(CC1CCOCC1)C(=O)CC1C(=O)NCCN1Cc1cccc(F)c1 (stereo unspecified)	4.6%	15.6%	33.6%	2.0%	?	9.3%	nt	nt	nt	nt
Cc1cc(C)c(S(=O)(=O)Nc2ccc3c4c(cccc24)CC3)c(C)c1	3.66µM*	1.03µM*	-101.0%	8.91µM*	?	-38.7%	11.6µM*	?	9.2µM*	32.9%
O=C(c1cc(-c2ccccc2)n[nH]1)N1CCc2c([nH]c3ccccc23)C1c1ccccn1 (stereo unspecified)	20.6µM*	?	18.4µM*	20µM*	?	-26.5%	14.6µM*	?	?	20.2%
CCCCN(C(=O)c1cccc2c(=O)c(C)c(-c3ccccc3)oc12)c1ccccc1	8.2µM*	?	16.4µM*	14.1µM*	-21.6%	-9.5%	10.3µM*	?	?	41.1%
Cn1c(=O)oc2cc(S(=O)(=O)N3CCCC(C(=O)NC4CCCc5ccccc54)C3)ccc21 (stereo unspecified)	?	1.8%	?	0.562µM*	-1.3%	-35.3%	?	?	-0.9%	71.4%
C=C1C2=C(C(=O)N1OC)[C@@H](O)[C@@](C)(O)[C@@H](CCCCC)O2	13µM*	?	14.6µM*	12.6µM*	?	-25.6%	?	-1.5%	-6.9%	9.1%
CC(C)CNC(=O)c1cccc2c(-c3cccnc3)coc12	-17.9%	3.5%	-20.1%	6.1%	-1.0%	-7.9%	nt	nt	nt	nt
Nc1nc(Nc2ccccc2)sc1C(=O)c1ccccc1	?	?	-13.5%	5.62µM*	?	-35.9%	3.66µM*	3.66µM*	20.6µM*	21.3%
Cc1ccc(NC(=O)c2cc(S(=O)(=O)N(C)C)ccc2N2CCCC2)cc1F	2.7%	-25.6%	0.8%	10µM*	-13.7%	-1.4%	13µM*	-15.0%	18.4µM*	-10.6%
CCC(C(=O)NCCc1c[nH]c2cc(OC)ccc12)c1ccccc1 (stereo unspecified)	?	0.8%	-7.8%	0.0%	8.8%	5.1%	nt	nt	nt	nt
COc1cccc(CN(C(=O)Cc2c[nH]c3ccccc23)C(C(=O)NC2CCCCC2)c2ccc(C)o2)c1 (stereo unspecified)	16.4µM*	?	16.4µM*	15.8µM*	-21.4%	-10.9%	25.9µM*	?	?	22.9%
CCN(CC)C(=O)C1=C(C)N(Cc2ccc(OC)cc2)C(=O)C(CC(=O)NC2CCCC2)C1 (stereo unspecified)	-6.7%	-2.9%	0.8%	2.8%	-0.9%	8.6%	nt	nt	nt	nt
